In PubChem BioAssay AID624330 (Southern Research Specialized Biocontainment Screening …, 2012):
The whole screen tested about 340,000 compounds, of which about 2,100 (0.62%) were called active.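 How the source made its calls: active means first-screen hits whose inhibition reached a set limit at any dose in the follow-up dose series; inconclusive means inhibition above the set first-screen limit but never retested; inactive means the rest.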 Not all results are given here. Entries with a potency or affinity are not part of this list.

Biological target: Rac GTPase-activating protein 1 (Homo sapiens) (UniProt Q9H0H5)
Experiment: MgcRacGAP GTPase-activating activity inhibitors, confirmation, biochemical, ADP Hunter fluorescence, primary and confirmatory (AID 624330);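 further: fluorescence reports GDP produced by GAP-driven GTP hydrolysis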
Details: MgcRacGAP-stimulated Rac1 GTP hydrolysis, at 30 µM, hits give high values, GST-tagged Rac1 F28L mutant substrate

Chain of Rac GTPase-activating protein 1 (Homo sapiens) (Q9H0H5 whole entry, looked up): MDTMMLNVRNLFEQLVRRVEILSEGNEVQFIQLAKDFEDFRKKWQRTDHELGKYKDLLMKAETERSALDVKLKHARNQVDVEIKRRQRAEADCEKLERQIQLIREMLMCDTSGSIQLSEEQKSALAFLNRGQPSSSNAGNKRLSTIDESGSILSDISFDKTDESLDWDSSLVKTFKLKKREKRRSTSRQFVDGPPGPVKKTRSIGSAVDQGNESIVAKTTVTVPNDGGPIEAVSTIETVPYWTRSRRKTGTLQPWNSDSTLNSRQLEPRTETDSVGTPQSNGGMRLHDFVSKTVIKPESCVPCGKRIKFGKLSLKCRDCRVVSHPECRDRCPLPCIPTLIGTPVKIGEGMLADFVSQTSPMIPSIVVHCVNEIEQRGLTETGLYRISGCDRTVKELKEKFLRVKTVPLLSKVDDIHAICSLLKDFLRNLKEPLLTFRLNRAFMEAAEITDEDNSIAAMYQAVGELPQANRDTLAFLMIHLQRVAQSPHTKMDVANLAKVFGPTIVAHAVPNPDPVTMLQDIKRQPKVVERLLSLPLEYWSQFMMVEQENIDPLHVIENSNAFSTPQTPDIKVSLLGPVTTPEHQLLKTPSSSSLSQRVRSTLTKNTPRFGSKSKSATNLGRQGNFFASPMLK

inhibition, inactive:
CCOC(=O)N1CCC(N2C(=O)c3ccc(C(=O)NCc4ccc(F)cc4)cc3C2=O)CC1 -5.85%
CC(=O)c1c(C)[nH]c(C(=O)OCC(=O)Nc2ccc3[nH]c(=O)[nH]c3c2)c1C 9.39%
O=S(=O)(Cc1ccccc1)Nc1ccc(F)cc1 8.87%
CC1=Nc2cc(C(=O)O)ccc2Sc2ccc(C)cc21 -10.1%
CCOC(=O)N1CCC(NC(=O)c2ccc3c(c2)N=C(C)c2ccccc2S3)CC1 4.04%
CCC1=Nc2cc(C(=O)O)ccc2Sc2ccccc21 -0.29%
CC1=Nc2cc(C(=O)NCCCOC(C)C)ccc2Sc2ccc(C)cc21 7.38%
Cc1cccc(N(C(=O)CNC(=O)c2ccco2)C(C(=O)NC2CCCC2)c2cccnc2)c1C (centres undefined) 5.36%
Cc1ccccc1OCC1Cn2c(nc3c2c(=O)[nH]c(=O)n3C)O1 (centres undefined) 2.68%
Cc1c(N2C(=O)/C(=C/c3ccc(N(C)C)cc3)N(C)C2=S)c(=O)n(-c2ccccc2)n1C 27.2%
Cc1c(NC(=S)N/N=C/c2cccc(O)c2)c(=O)n(-c2ccccc2)n1C 12.8%
Cc1c(O)c(=O)n(-c2ccccc2)n1C 2.13%
Cc1c(N=Cc2cc3c(cc2Cl)OCO3)c(=O)n(-c2ccccc2)n1C 4.04%
COC(=O)/C(N=Nc1c(C)n(C)n(-c2ccccc2)c1=O)=C(\C)O 6.21%
Cc1c(NC(=S)N/N=C/c2ccc(Br)cc2)c(=O)n(-c2ccccc2)n1C 9.41%
CN1C(=S)N(c2cccnc2)C(=O)/C1=C\c1ccc(N(C)C)cc1 12.2%
CC(=O)/C(N=Nc1c(C)n(C)n(-c2ccccc2)c1=O)=C(\C)O 0.69%
O=C(Nc1cccc(-c2cccc(F)c2)c1)C1CCN(Cc2ccco2)CC1 7.74%
O=C(NCCN1C(=O)S/C(=C\c2ccccc2F)C1=O)C1CCCN1C(=O)c1cccs1 (centres undefined) -14.1%
Cc1ccccc1OCC(=O)N/N=C/c1cn(Cc2ccccc2)c2ccccc12 3.64%
Cc1ccc2nc(-c3ccc(N4C(=N)SC5CS(=O)(=O)CC54)cc3)sc2c1 (centres undefined) 9.19%
CCOc1ccc(C(=O)N2CCC(C(=O)c3ccc4c(c3)OCCO4)CC2)cc1 -2.21%
COc1ccc(/C=C2\CCCC(C(=O)C(F)(F)F)=C2O)cc1 4.33%
Cc1ccc(S(=O)(=O)Nc2ccc(S(=O)(=O)N3CCOCC3)cc2)cc1 0.84%
